Here are results for 20 compounds from the supplement of paper PMC7261846.

Counter-ions that a name gives are not always drawn. ± gives the uncertainty stated by the source.

For this experiment, the system named is Candida albicans SNY425 biofilm. Nature of the experiment: biofilm OD600 with compound plus antifungal (OD600 (absorbance)); higher = more biofilm remaining.
Setting [1] is: assay detail: disruption of 24-h mature biofilm (compound + antifungal for a second 24 h).
Where [2] appears, read: assay detail: sustained inhibition (compound + antifungal during 90-min adherence and 24-h growth).

In the case of `CCC[C@@]1(CCc2ccccc2)CC(O)=C([C@H](CC)c2cccc(NS(=O)(=O)c3ccc(C(F)(F)F)cn3)c2)C(=O)O1` [tipranavir] + C[C@@H]1[C@H](O)[C@@H](C)/C=C/C=C/C=C/C=C/C=C/C=C/C=C/[C@H](O[C@@H]2O[C@H](C)[C@@H](O)[C@H](N)[C@@H]2O)C[C@@H]2O[C@](O)(C[C@@H](O)C[C@@H](O)[C@H](O)CC[C@@H](O)C[C@@H](O)CC(=O)O[C@H]1C)C[C@H](O)[C@H]2C(=O)O [amphotericin B] (first compound 12.5 µM), the “biofilm OD600” value worked out at 0.264 ± 0.0073 under setting [1] and 0.185 ± 0.0069 under setting [2].

Turning to `Cc1ccc(S(=O)(=O)N[C@@H](Cc2ccccc2)C(=O)CCl)cc1` + OC(Cn1cncn1)(Cn1cncn1)c1ccc(F)cc1F [fluconazole] (first compound 4 µM), the “biofilm OD600” value runs as follows: under setting [1], 0.241 ± 0.01; under setting [2], 0.0966 ± 0.012.

On to `CCCC[C@@H](C=O)NC(=O)[C@H](CC(C)C)NC(=O)OCc1ccccc1` [Calpeptin] + CC[C@H](C)C[C@H](C)CCCCCCCCC(=O)N[C@H]1C[C@@H](O)[C@@H](NCCN)NC(=O)[C@@H]2[C@@H](O)CCN2C(=O)[C@H]([C@H](O)CCN)NC(=O)[C@H]([C@H](O)[C@@H](O)c2ccc(O)cc2)NC(=O)[C@@H]2C[C@@H](O)CN2C(=O)[C@H]([C@@H](C)O)NC1=O [caspofungin] (first compound 12.5 µM), for which the “biofilm OD600” value by setting is: under setting [1], 0.263 ± 0.0082; under setting [2], 0.174 ± 0.0085.

For the compound `N[C@H](C(=O)O)[C@@H]1CC(Cl)=NO1` [Acivicin] + C[C@@H]1[C@H](O)[C@@H](C)/C=C/C=C/C=C/C=C/C=C/C=C/C=C/[C@H](O[C@@H]2O[C@H](C)[C@@H](O)[C@H](N)[C@@H]2O)C[C@@H]2O[C@](O)(C[C@@H](O)C[C@@H](O)[C@H](O)CC[C@@H](O)C[C@@H](O)CC(=O)O[C@H]1C)C[C@H](O)[C@H]2C(=O)O [amphotericin B] (first compound 4 µM), the “biofilm OD600” value was 0.31 ± 0.0054 under setting [1] and 0.181 ± 0.006 under setting [2].

For `CCCCC[C@H](CC(=O)NO)C(=O)N[C@H](C(=O)N1CCC[C@H]1CO)C(C)C` [Actinonin] + C[C@@H]1[C@H](O)[C@@H](C)/C=C/C=C/C=C/C=C/C=C/C=C/C=C/[C@H](O[C@@H]2O[C@H](C)[C@@H](O)[C@H](N)[C@@H]2O)C[C@@H]2O[C@](O)(C[C@@H](O)C[C@@H](O)[C@H](O)CC[C@@H](O)C[C@@H](O)CC(=O)O[C@H]1C)C[C@H](O)[C@H]2C(=O)O [amphotericin B] (first compound 12.5 µM), the “biofilm OD600” value was 0.255 ± 0.017 under setting [1] and 0.191 ± 0.0077 under setting [2].

With `O=C(O)CNC(=O)C(CS)Cc1ccccc1` (racemic) [DL-Thiorphan] + CC[C@H](C)C[C@H](C)CCCCCCCCC(=O)N[C@H]1C[C@@H](O)[C@@H](NCCN)NC(=O)[C@@H]2[C@@H](O)CCN2C(=O)[C@H]([C@H](O)CCN)NC(=O)[C@H]([C@H](O)[C@@H](O)c2ccc(O)cc2)NC(=O)[C@@H]2C[C@@H](O)CN2C(=O)[C@H]([C@@H](C)O)NC1=O [caspofungin] (first compound 12.5 µM), the “biofilm OD600” value reads like this: under setting [1], 0.262 ± 0.013; under setting [2], 0.163 ± 0.0098.

`CCC[C@@]1(CCc2ccccc2)CC(O)=C([C@H](CC)c2cccc(NS(=O)(=O)c3ccc(C(F)(F)F)cn3)c2)C(=O)O1` [tipranavir] + OC(Cn1cncn1)(Cn1cncn1)c1ccc(F)cc1F [fluconazole] (first compound 12.5 µM): the “biofilm OD600” value worked out at 0.256 ± 0.0057 under setting [1] and 0.143 ± 0.0085 under setting [2].

On to `CCCCCCCCCC(=O)N[C@@H](CCCN=C(N)N)C(=O)N[C@H](C(=O)N[C@@H](CCCCN)C(=O)N[C@@H](CCCN=C(N)N)C(=O)CCl)C(C)C` + CC[C@H](C)C[C@H](C)CCCCCCCCC(=O)N[C@H]1C[C@@H](O)[C@@H](NCCN)NC(=O)[C@@H]2[C@@H](O)CCN2C(=O)[C@H]([C@H](O)CCN)NC(=O)[C@H]([C@H](O)[C@@H](O)c2ccc(O)cc2)NC(=O)[C@@H]2C[C@@H](O)CN2C(=O)[C@H]([C@@H](C)O)NC1=O [caspofungin] (first compound 4 µM), for which the “biofilm OD600” value under setting [1] is 0.18 ± 0.013 and the “biofilm OD600” value under setting [2] turned out to be 0.141 ± 0.018.

In the case of `CCC(C)[C@H](NS(=O)(=O)c1cccc2ccccc12)C(=O)N[C@H](C=O)Cc1c[nH]c2ccccc12` (stereo not given in full) + CC[C@H](C)C[C@H](C)CCCCCCCCC(=O)N[C@H]1C[C@@H](O)[C@@H](NCCN)NC(=O)[C@@H]2[C@@H](O)CCN2C(=O)[C@H]([C@H](O)CCN)NC(=O)[C@H]([C@H](O)[C@@H](O)c2ccc(O)cc2)NC(=O)[C@@H]2C[C@@H](O)CN2C(=O)[C@H]([C@@H](C)O)NC1=O [caspofungin] (first compound 12.5 µM), the “biofilm OD600” value reads like this: under setting [1], 0.253 ± 0.01; under setting [2], 0.18 ± 0.0089.

`C[C@H](CS)C(=O)N1CCC[C@H]1C(=O)O` [Captopril] + OC(Cn1cncn1)(Cn1cncn1)c1ccc(F)cc1F [fluconazole] (first compound 12.5 µM): the “biofilm OD600” value under setting [1] was 0.281 ± 0.0069 and the “biofilm OD600” value under setting [2] was 0.167 ± 0.01.

Regarding `N=C(N)Nc1ccc(C(=O)Oc2ccc3cc(C(=N)N)ccc3c2)cc1` [Nafamostat mesylate] + OC(Cn1cncn1)(Cn1cncn1)c1ccc(F)cc1F [fluconazole] (first compound 12.5 µM), the “biofilm OD600” value under setting [1] turned out to be 0.262 ± 0.011 and the “biofilm OD600” value under setting [2] came to 0.104 ± 0.0089.

Turning to `NC(N)=NCCC[C@H](NC(=O)[C@@H]1CCCN1C(=O)[C@H](N)Cc1ccccc1)C(=O)CCl` + C[C@@H]1[C@H](O)[C@@H](C)/C=C/C=C/C=C/C=C/C=C/C=C/C=C/[C@H](O[C@@H]2O[C@H](C)[C@@H](O)[C@H](N)[C@@H]2O)C[C@@H]2O[C@](O)(C[C@@H](O)C[C@@H](O)[C@H](O)CC[C@@H](O)C[C@@H](O)CC(=O)O[C@H]1C)C[C@H](O)[C@H]2C(=O)O [amphotericin B] (first compound 12.5 µM), the “biofilm OD600” value is, setting by setting: under setting [1], 0.291 ± 0.0073; under setting [2], 0.213 ± 0.0082.

`C[C@H](NC(=O)[C@@H]1CCCN1C(=O)[C@@H]1CCCN1C(=O)[C@@H](O)[C@H](N)Cc1ccccc1)C(N)=O` [Apstatin] + CC[C@H](C)C[C@H](C)CCCCCCCCC(=O)N[C@H]1C[C@@H](O)[C@@H](NCCN)NC(=O)[C@@H]2[C@@H](O)CCN2C(=O)[C@H]([C@H](O)CCN)NC(=O)[C@H]([C@H](O)[C@@H](O)c2ccc(O)cc2)NC(=O)[C@@H]2C[C@@H](O)CN2C(=O)[C@H]([C@@H](C)O)NC1=O [caspofungin] (first compound 12.5 µM): the “biofilm OD600” value turned out to be 0.292 ± 0.0095 under setting [1] and 0.185 ± 0.0079 under setting [2].

For `N=C(N)Nc1ccc(C(=O)Oc2ccc3cc(C(=N)N)ccc3c2)cc1` [Nafamostat mesylate] + C[C@@H]1[C@H](O)[C@@H](C)/C=C/C=C/C=C/C=C/C=C/C=C/C=C/[C@H](O[C@@H]2O[C@H](C)[C@@H](O)[C@H](N)[C@@H]2O)C[C@@H]2O[C@](O)(C[C@@H](O)C[C@@H](O)[C@H](O)CC[C@@H](O)C[C@@H](O)CC(=O)O[C@H]1C)C[C@H](O)[C@H]2C(=O)O [amphotericin B] (first compound 12.5 µM), the “biofilm OD600” value runs as follows: under setting [1], 0.257 ± 0.012; under setting [2], 0.171 ± 0.011.

`CC(C)C[C@H](NP(=O)(O)O[C@@H]1O[C@@H](C)[C@H](O)[C@@H](O)[C@H]1O)C(=O)N[C@@H](Cc1c[nH]c2ccccc12)C(=O)O` [Phosphoramidon] + OC(Cn1cncn1)(Cn1cncn1)c1ccc(F)cc1F [fluconazole] (first compound 12.5 µM): the “biofilm OD600” value is 0.255 ± 0.0097 under setting [1] and 0.156 ± 0.0037 under setting [2].

`CC(C)C[C@H](NC(=O)[C@@H](O)[C@H](N)Cc1ccccc1)C(=O)O` [Bestatin·HCl] + OC(Cn1cncn1)(Cn1cncn1)c1ccc(F)cc1F [fluconazole] (first compound 12.5 µM): the “biofilm OD600” value is, setting by setting: under setting [1], 0.284 ± 0.013; under setting [2], 0.163 ± 0.011.

`C[C@]1(Cn2ccnn2)[C@H](C(=O)O)N2C(=O)C[C@H]2S1(=O)=O` [Tazobactam] + CC[C@H](C)C[C@H](C)CCCCCCCCC(=O)N[C@H]1C[C@@H](O)[C@@H](NCCN)NC(=O)[C@@H]2[C@@H](O)CCN2C(=O)[C@H]([C@H](O)CCN)NC(=O)[C@H]([C@H](O)[C@@H](O)c2ccc(O)cc2)NC(=O)[C@@H]2C[C@@H](O)CN2C(=O)[C@H]([C@@H](C)O)NC1=O [caspofungin] (first compound 12.5 µM): the “biofilm OD600” value under setting [1] was 0.275 ± 0.014 and the “biofilm OD600” value under setting [2] is 0.181 ± 0.0097.

`COC(=O)C[C@H](NC(=O)[C@H](C)NC(=O)[C@@H](NC(=O)OCc1ccccc1)C(C)C)C(=O)CF` + OC(Cn1cncn1)(Cn1cncn1)c1ccc(F)cc1F [fluconazole] (first compound 12.5 µM): the “biofilm OD600” value runs as follows: under setting [1], 0.283 ± 0.0098; under setting [2], 0.12 ± 0.0089.

For `O=C1Nc2ccc([N+](=O)[O-])cc2C1=O` [5-Nitroisatin] + C[C@@H]1[C@H](O)[C@@H](C)/C=C/C=C/C=C/C=C/C=C/C=C/C=C/[C@H](O[C@@H]2O[C@H](C)[C@@H](O)[C@H](N)[C@@H]2O)C[C@@H]2O[C@](O)(C[C@@H](O)C[C@@H](O)[C@H](O)CC[C@@H](O)C[C@@H](O)CC(=O)O[C@H]1C)C[C@H](O)[C@H]2C(=O)O [amphotericin B] (first compound 12.5 µM), the “biofilm OD600” value by setting is: under setting [1], 0.256 ± 0.005; under setting [2], 0.159 ± 0.013.

For `CO[C@@H]1[C@H](OC(=O)/C=C/C=C/C=C/C=C/C(=O)O)CC[C@]2(CO2)[C@H]1[C@@]1(C)O[C@@H]1CC=C(C)C` [Fumagillin] + CC[C@H](C)C[C@H](C)CCCCCCCCC(=O)N[C@H]1C[C@@H](O)[C@@H](NCCN)NC(=O)[C@@H]2[C@@H](O)CCN2C(=O)[C@H]([C@H](O)CCN)NC(=O)[C@H]([C@H](O)[C@@H](O)c2ccc(O)cc2)NC(=O)[C@@H]2C[C@@H](O)CN2C(=O)[C@H]([C@@H](C)O)NC1=O [caspofungin] (first compound 12.5 µM), the “biofilm OD600” value under setting [1] was determined as 0.257 ± 0.0085 and the “biofilm OD600” value under setting [2] was determined as 0.166 ± 0.0044.
